# Hits are enriched below; roughly 3.1% of the tested compounds scored in any of these assays.
# LGR2 inh: inhibitors of bursicon-induced Drosophila LGR2 receptor cAMP signaling | HEK293 LGR2, CRE-luciferase, bursicon-stimulated, 4 h | inhibition, % at 9.99 µM | 380,000 compounds, 0.35% hits;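 active means drop in luminescence signal, shown as inhibition above about 50% in the replicate tests, limit read from the data, passing the limit was not always enough; inconclusive means probably only some replicates passing the limit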;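 further: agonist challenge used bursicon conditioned medium at about half maximal strength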
# TROY NFkB inh: blocks TROY-dependent signaling in reporter cells | Q293 LMP1-TROYcd NF-kB luciferase reporter, 4 h | inhibition, % at 10 µM | 360,000 compounds, 0.98% hits | AID 1347056;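 active means compounds whose plate-normalised and pattern-corrected inhibition of the luciferase reporter signal at the single screening dose is 50% or more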
# EBV LMP1 NFkB: reduces LMP1-driven NF-kappaB luciferase signal | 350,000 compounds, 0.69% hits | AID 504558 | LMP1-induced NF-kappaB luciferase reporter cells, luminescence | inhibition, % at 12.5 µM; in the data active means inhibition above about 41%; inconclusive means no clear call, values can overlap the other calls;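 further: 0% = neutral control wells and 100% = reference inhibitor control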
# PAX8 inh HTS: inhibitors of PAX8 transcriptional activity in RMG-I cells | RMG-I TPO-luciferase reporter, SteadyGlo, 24 h | inhibition, % at 12.6 µM | 360,000 compounds, 1.2% hits;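 active means mean replicate inhibition at least 60% with every replicate also reaching 60%; inconclusive means only one of the two criteria is met; inactive means mean below 60% and not all replicates reaching 60%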;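 further: luciferase light reporting Pax8 driven TPO promoter activity; plate controls were median of neutral control wells for no effect and mitoxantrone controls for full effect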
# TWEAK Fn14 block: inhibitors of TWEAK-Fn14 interaction signaling; TWEAK-stimulated Fn14 reporter cells, luciferase luminescence, 8 h; inhibition, % at 10 µM; 360,000 compounds, 2% hits; AID 1159606; in the data active means inhibition above about 50%
# EWS-Fli inh: EWS/Fli transcriptional activity inhibition. A673 NR0B1-luciferase reporter, viability-normalised. inhibition, % at 12.6 µM. 350,000 compounds, 0.67% hits. AID 651661;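 active means mean inhibition of at least 50% after viability correction, with every replicate also passing that limit; inconclusive means mean reaches 50% but only one of two replicates passes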;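 further: firefly luciferase signal divided by Alamar Blue viability fluorescence both relative to DMSO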
# * marks the source's active call; other numbers are inactive results; ? = inconclusive; · = no result given.
SMILES,LGR2 inh,TROY NFkB inh,EBV LMP1 NFkB,PAX8 inh HTS,TWEAK Fn14 block,EWS-Fli inh
O=C(O)c1ccccc1-c1nc(-c2ccccc2)c(-c2ccccc2)[nH]1,4.2,-12.7,-9.4,23.7,-19.4,11.1
COc1ccc(NC(=O)Nc2ccc3c(c2)C(=O)N([C@@H](C)CO)C[C@@H](C)[C@@H](CN(C)C(=O)Nc2ccccc2)OCCCC[C@@H](C)O3)cc1,12.9,·,·,0.8,·,-3.3
O=C(C[C@@H]1CC[C@H]2[C@@H](COC[C@H](O)CN2Cc2cc(F)ccc2F)O1)NCc1ccccc1,4.7,·,·,-19.7,·,-2.4
CCC(=O)N1CC2(CCN(C(=O)NC(C)C)CC2)c2c(n(C)c3cc(OC)ccc23)[C@@H]1CO,-8.5,·,·,·,·,-3.6
CCOc1ccc(Nc2ncnc3ccc([N+](=O)[O-])cc23)cc1,40.7,51.2*,?,10.3,77.2*,-3.9
CCCOc1cccc(-c2cc(C(=O)N/N=C/c3cccnc3)c3ccccc3n2)c1,-13.8,20.5,·,-34.4,-28.6,·
CCCC#Cc1ccc([C@H]2[C@H](CO)N3CCCCN(C(=O)NC4CCCC4)C[C@@H]23)cc1,-7.6,·,·,-2.4,·,5.8
CC(/C=C1\SC(=S)N(CCCC(=O)Nc2ccc(C(=O)O)cc2)C1=O)=C\c1ccccc1,-5.9,-3.0,-1.6,-2.9,50.0*,·
Cc1ccccc1N1C(N)=NC(N)=NC1(C)C,·,·,-5.4,·,·,·
Cc1c(C(=O)N2CCN(c3ccc(F)cc3)CC2)sc2ncnc(N3CCN(c4ccccn4)CC3)c12,32.8,52.6*,24.8,59.2,60.4*,29.8
O=C(O)c1cn2c3c(ccc(Cl)c3c1=O)OCC2,-6.9,13.0,51.5*,7.0,-6.0,7.2
Cc1ccc(CSc2nnc(CCCCCNC(=O)OC(C)(C)C)o2)cc1,5.0,22.3,2.3,-4.4,9.1,9.6
CN(C[C@H]1N[C@@H](CO)[C@@H]1c1ccc(-c2cccnc2)cc1)C(=O)c1ccccc1,-7.9,·,·,98.3*,·,21.0
COc1c(CC=C(C)C)c(O)cc2oc(=O)c3c4ccc(O)cc4oc3c12,·,-4.2,·,·,35.7,·
O=C(Nc1ccncc1)Nc1cccc(Cl)c1,-19.1,-7.4,-6.2,-17.8,6.7,-5.7
N#CC(C#N)=NNc1ccc(S(=O)(=O)N2CCCC2)cc1,47.4,54.6*,17.2,-2.1,51.0*,·
O=C(COC(=O)c1ccc[nH]c1=O)Nc1cc(S(=O)(=O)N2CCCCC2)ccc1Cl,-6.2,9.5,-8.0,-3.3,-10.5,4.1
Cc1ccc2nc(-c3ccc(NC(=O)COC(=O)c4cncc(Br)c4)cc3)sc2c1,-4.9,26.1,18.3,-82.6,46.8,-2.6
C[C@@H]1CN([C@H](C)CO)C(=O)Cc2cc(NC(=O)CCC(F)(F)F)ccc2O[C@H]1CN(C)C(=O)Nc1ccc(C(F)(F)F)cc1,15.5,·,·,2.8,·,-6.5
CC(=O)N(C)C[C@H]1Oc2ncc(C#C[C@@H](C)O)cc2C(=O)N([C@@H](C)CO)C[C@H]1C,9.4,·,·,·,·,-17.2
O=C(N[C@H]1CC[C@H](CCn2cc(Cc3ccccc3)nn2)O[C@H]1CO)c1ccccn1,5.4,·,·,14.6,·,0.2
O=C1CN(S(=O)(=O)Cc2ccccc2)C[C@@H]2[C@@H](c3ccc(C#Cc4cccnc4)cc3)[C@@H](CO)N12,16.4,·,·,·,·,·
COc1ccc(/C=N/OCC(=O)NC(c2ccccc2)c2ccccc2)cc1OC,-14.5,25.5,24.6,-0.6,51.8*,4.0
COCCNC(=O)CN(C(=O)CCC(=O)Nc1ccccn1)c1ccc(F)c(Cl)c1,·,8.8,86.6*,·,9.7,·
O=C(NNc1ccccc1Br)C(O)(c1cccc(C(F)(F)F)c1)c1cccc(C(F)(F)F)c1,21.9,57.4*,-4.6,24.6,72.7*,·
SMILES,LGR2 inh,TROY NFkB inh,EBV LMP1 NFkB,PAX8 inh HTS,TWEAK Fn14 block,EWS-Fli inh
O=C(CN1CCCC1c1ccc2c(c1)OCCO2)NC(=O)Nc1ccccc1 (stereo unspecified),-22.8,59.5*,-4.4,-12.2,67.8*,-9.7
O=C1C(SCCO)=C(SCCO)C(=O)c2ccccc21,18.8,31.9,59.0*,114.1*,75.9*,64.2*
c1ccc(-c2nc(-c3ccccn3)no2)cc1,86.5*,73.3*,41.3*,·,93.8*,·
CCCCCCCCCCCCCCCC[N+](C)(C)CCl,25.3,3.3,-0.2,106.3*,-27.4,36.6
Cc1ccnc(SCC(=O)c2cccc([N+](=O)[O-])c2)n1,-2.6,-18.3,-6.3,-34.0,-8.2,-13.5
O=C1C=CCCN1S(=O)(=O)/C=C/c1ccccc1,·,·,·,88.6*,·,62.1*
CN(C)c1ccc(C=C2SC(=S)N(Cc3ccco3)C2=O)cc1,4.7,-29.2,-7.6,-48.3,-25.5,-33.8
O=C(C1CC(=O)N(c2ccc3c(c2)OCCO3)C1)N1CCN(Cc2ccccc2F)CC1 (stereo unspecified),-34.8,6.6,69.6*,-0.4,1.0,2.4
O=C(c1ccc(-c2nnc(-c3ccccc3)o2)cc1)N1CCCCCC1,·,30.4,16.4,-51.5,56.8*,·
CN1[C@H](C(=O)N2CCOCC2)[C@@H](CO)[C@@H]2Cn3c(ccc(/C=C/c4ccccc4)c3=O)[C@@H]21,-10.0,·,·,30.1,·,-1.9
O=C(c1ccc(O)c(Br)c1)c1cc(Br)ccc1O,22.5,50.5*,-2.8,-14.2,49.5,-4.0
COc1cccc(-c2ccc3c(c2)[C@H]2[C@H](CCN2S(=O)(=O)c2cccc(OC)c2)[C@H](CO)N3)c1,26.1,·,·,10.9,·,-15.2
CC1CCC(C(C)C)C(OC(=O)Cn2c(-c3ccc(Cl)cc3)[n+](C)c3ccccc32)C1 (stereo unspecified),16.8,18.8,10.4,96.5*,59.2*,22.6
Cc1nc2ccccc2c2oc(C(=O)NCc3ccccn3)cc12,11.8,18.4,-8.2,·,21.9,0.6
C[C@@H]1CN([C@H](C)CO)S(=O)(=O)c2ccc(-c3ccc(F)cc3)cc2O[C@H]1CN(C)Cc1cccc(F)c1,20.4,·,·,·,·,40.3
Cc1ccc(S(=O)(=O)N2[C@@H](c3ccc(C(C)(C)C)cc3)C(C(=O)O)=CC[C@H]2c2cccs2)cc1,2.7,25.4,3.4,9.2,22.0,-27.6
Cn1cccc1C(=O)OCC(=O)NCc1ccc2c(c1)OCO2,6.9,-31.1,-0.2,-26.7,-19.0,-13.7

# Screening results (PubChem)
